In PubChem BioAssay (NCI):
The panel holds about 83,000 compounds, 20% with a hit somewhere; the sample as a whole holds those more often.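 Interpretation: 100, growth as untreated; towards 0, rising growth inhibition; 0, no net growth; 0 to -100, cell death. Compounds scoring below 10 were considered active.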 A number with no mark means an inactive call. Calls of active or inactive are those of the source.

test system: HL-60(TB) leukemia; assay: NCI-60 one-dose screen, 48 h (100 = growth as untreated, 0 = no growth, -100 = all killed); conditions: 10 µM unless noted

SMILES	growth
COc1nc(/C=C\Nc2ccc3c(c2)OCCOCCOCCOCCO3)nc(OC)n1	65.4%
COc1cc(CNc2ccccc2C(=O)N2CCN(C(=O)c3cc(-c4cc(OC)c(OC)c(OC)c4)n4nc(-c5ccccc5)cc4n3)CC2)cc(OC)c1OC	34.7%
Cc1ccc(C(O)C2CC2)cc1 (stereo not given)	99.3%
CN1C(N2CCN(S(=O)(=O)c3ccccc3)CC2)=NS(=O)(=O)c2ccccc21	116%
CCC(C)(C)C1CCC(O)CC1 (stereo not given)	83.8%
Nc1ncnc2c1C(c1ccc([N+](=O)[O-])cc1)c1sc3c(F)cccc3c1O2 (stereo not given)	97.2%
Cc1c(Cn2cc(COc3ccc(Br)cc3)nn2)c(C)c(Cn2cc(COc3ccc(Br)cc3)nn2)c(C)c1Cn1cc(COc2ccc(Br)cc2)nn1	89.8%
COc1ccc(/C=C2\COc3ccc(O)c(O)c3C2=O)c(OC)c1	-13.2% (active)
CCCN1C(=O)N(CCC)C2C1NC(=S)N2/N=C/C=C/c1ccccc1OC (stereo not given)	-42.1% (active)
CCN1C(=O)N(CC)C2C1NN=C1SCC(=O)N12 (stereo not given)	99.1%
CN1CCN(Cc2ccc(NC(=O)c3ccc(C(C)(C)C)c(C#Cc4cnc5cccnn45)c3)cc2C(F)(F)F)CC1	-17.4% (active)
NC1=NN=C(N)C1=Cc1cc2ccccc2n2nnnc12	96.8%
COc1cc(/C=C/C(=O)C(C(=O)/C=C/c2ccc(OC(=O)CCNc3nnc(C)s3)c(OC)c2)C(=O)CCNc2nnc(C)s2)ccc1OC(=O)CCNc1nnc(C)s1	-40.1% (active)
COc1cc(C(=O)/C(C)=C/c2c[nH]c3ccccc23)cc(OC)c1OC	-9.27% (active)
CC1=CC(=O)N(c2cccc3c(N4C(=O)C=C(C)C4=O)cccc23)C1=O	-1.53% (active)
O=C(CSc1nccc(Nc2ccc(S(=O)(=O)Nc3nccs3)cc2)n1)c1ccc(C(F)(F)F)cc1	103%
N#CCCN(CCCN1CCOCC1)CN1C(=O)c2ccccc2C1=O	83.2%
Cc1c(NC(=O)OC[C@@H]2COCCN2)cn2ncnc(Nc3ccc4c(cnn4Cc4cccc(F)c4)c3)c12	-25.6% (active)
O=C(CSc1nc2ccc([N+](=O)[O-])cc2[nH]1)Nc1ccc(Br)cc1	39.4%
Cc1ccc2c(c1)nc(C)n2-c1ncnc2c1CC(C)c1cc(O)ccc1N2C (stereo not given)	-5.44% (active)

SMILES	growth
CCNC(=O)C#Cc1ccc2c(C(=Nc3ccc(CN(C)C)cc3)c3ccccc3)c(O)[nH]c2c1	-7.13% (active)
COc1ccc(C(=O)c2cc3c(N)c(C(=O)Nc4ccc(Br)cc4)sc3nc2C)cc1	80.2%
C1CCC(N2CN3c4nonc4N4CN(C5CCCCC5)CN5c6nonc6N(C2)C3C45)CC1 (stereo not given)	100%
CCc1nn2c(-c3ccccc3)c(-c3cc(OC)c(OC)c(OC)c3)nc2s1	68%
S=c1nc(CS)[nH]c2ccccc12	101%
Cc1nc2ccccc2n1-c1ncnc2c1CC(C)c1ccccc1N2C (stereo not given)	83.8%
Cc1ccc(-n2cc(-c3ccccc3)c3c2N=NN2CCN=C32)cc1	101%
CCCCCC(=O)OCc1ccccc1	89.4%
O=C(/C=C/c1ccccc1)c1ccccc1O	24.1%
COc1cc2oc(-c3ccc(O)cc3)cc(=O)c2c(O)c1-c1c(OC)cc(O)c2c(=O)cc(-c3ccc(O)cc3)oc12	0.122% (active)
COc1cc(/C=C2\CN(S(=O)(=O)c3ccc(C)cc3)C/C(=C\c3cc(CN4CCCCC4)c(O)c(OC)c3)C2=O)cc(CN2CCCCC2)c1O	-37.2% (active)
NC(=S)N=Nc1c(O)c2ccccc2c2ccccc12	100%
COc1cc(C2C3=C(COC3=O)N(CCO)c3cc4c(cc32)OCCO4)cc(OC)c1O (stereo not given)	-9% (active)
CC(=O)N=c1ccc2nc3c(cc(N)c4ccccc43)oc-2c1	-82.9% (active)
COc1cc2c(c(OC)c1OC)-c1ccc(NN(C(=O)c3ccccc3)C(=O)c3ccccc3)c(=O)cc1[C@@H](NC(C)=O)CC2 (tested in a mixture with another compound)	-1.35% (active)
Cc1c2c(c(C)c3c1oc1cc(O)ccc13)C(=O)N(CCN1CCCCC1)C2=O	99.3%
CS(=O)(=O)c1ccc(NC(=O)c2ccccc2)nc1	67.5%
CCOC(=O)c1c(C(F)(F)F)n([O-])c2ccc(OC)cc2[n+]1=O	-9.6% (active)
Cc1c(C(=O)N[C@@H](Cc2ccccc2)C(=O)C(=O)NCc2ccc(F)cc2)[nH]c2ccccc2c1=O	96.8%
C[C@@H]1C(=O)N(C[C@H](Cc2ccccc2)NC(=O)OCc2ccccc2)[C@]1(Cc1ccccc1)C(=O)OCc1ccccc1	37.4%
